PubChem BioAssay (NCATS)
Values joined by “and” are separate entries in the source; they are usually repeats but may differ in a detail not shown here. Equal values may be shown once. Inconclusive results are not listed. The source holds several records for some structures; these can differ, active in one and inactive in another. Active and inactive are the calls of the source. Unless noted, calls come from the whole dose curve; as a rule, active = well fitted curve in the direction sought with a large enough effect; inconclusive = small, poorly fitted or top-dose-only effect, or another doubt; inactive = no such curve, though single readings can be large; an effect the other way counts as inactive or inconclusive.

How the values were obtained:
[1] = qHTS assay for measurement of the activity of small molecule inhibitors on Zika virus induced Caspase-3 activity in human astrocytoma cells (AID 1224859)
Procedure, shortened: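 Percent inhibition of virus-induced caspase-3/7 signal is calculated against uninfected and ZIKV-infected control cells. Cells are SNB-19, infected at 2 FFU/cell for 6 h after 1 h compound exposure.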

[2] = qHTS Screen of the MIPE 4.0 Collection Against Ewings Sarcoma (RDES) (AID 1259252); note: nearly all actives have a fitted effect of over 35% in size; note: potency is the fitted concentration of half-maximal effect
Procedure, shortened: (§1)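 Log-phase cells in RPMI with 5% FBS attached for 4 h, then received compounds as a titration for 48 h at 37C, 5% CO2. Viability was read by CellTiter-Glo luminescence and normalized to DMSO and no-cell wells.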

[3] = qHTS Screen of the MIPE 4.0 Collection Against Ewings Sarcoma (TC71) (AID 1259253); note: nearly all actives have a fitted effect of over 40% in size; note: potency is the fitted concentration of half-maximal effect
Procedure, shortened: as §1

[4] = qHTS Screen of the MIPE 4.0 Collection Against Ewings Sarcoma (EW8) (AID 1259255); note: nearly all actives have a fitted effect of over 35% in size; note: potency is the fitted concentration of half-maximal effect
Procedure, shortened: as §1

[5] = qHTS Screen of the MIPE 4.0 Collection Against Ewings Sarcoma (TC32) (AID 1259256); note: nearly all actives have a fitted effect of over 45% in size; note: potency is the fitted concentration of half-maximal effect
Procedure, shortened: as §1

[6] = qHTS assay to identify small molecule inhibitors of chordoma cells - UCH-1 (AID 1259355); note: nearly all actives have a fitted effect of over 55% in size; note: potency is the fitted concentration of half-maximal effect; series mostly up to about 46 µM
Procedure, shortened: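 Screening used approved and investigational drugs in 15-point titration against 800 seeded cells per well. A fixed combination of auranofin with camptothecin, doxorubicin, rubitecan and topotecan followed compound addition, and growth was scored by CellTiter-Glo after 48hr.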

[7] = qHTS assay to identify small molecule inhibitors of chordoma cells - UCH-2 (AID 1259356); note: series mostly up to about 46 µM
[8] = NS1 protein of Zika virus - qHTS assay to identify small molecule inhibitors in human HEK 293 cells (AID 1347053); note: nearly all actives have a fitted effect of over 55% in size; note: potency is the fitted concentration of half-maximal effect
Procedure, shortened: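 In this cell-based screen, HEK 293 cultures received compound for one hour before Zika MR766 at MOI = 0.5. NS1 was quantified 24 hours later by TR-FRET, normalized to virus-free wells and infected wells.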

[9] = P-glycoprotein substrates identified in KB-8-5-11 adenocarcinoma cell line, qHTS therapeutic library screen (AID 1346987); note: nearly all actives have a fitted effect of over 65% in size; note: potency is the fitted concentration of half-maximal effect
Procedure, shortened: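 Luminescence from CellTiter-Glo, read 5 min after addition, quantified survival of KB-8-5-11 (P-gp-overexpressing) cells exposed to compounds for 72 h. AC50 was derived from concentration-response curves.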

[10] = Natriuretic polypeptide receptor (hNpr1) antagonism - Pilot counterscreen GloSensor control cell line (AID 1347045; calls by dose curve; note: series mostly up to about 38 µM)
Procedure, shortened: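 Cells were first seeded and incubated overnight at 37C, then loaded with 2% GloSensor substrate for 2 h. Compounds were added for 30 min at room temperature, followed by a baseline read, 50 uM SNP and a final read after 20 min.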

[11] = molecular target: Atrial natriuretic peptide receptor 1 (Homo sapiens) (UniProt P16066); assay: Natriuretic polypeptide receptor (hNpr1) antagonism - Pilot screen (AID 1347049; calls by dose curve;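 note: agonist-evoked cGMP luminescence read 20 min after hNppA addition; series mostly up to about 58 µM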)
Procedure, shortened: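 cGMP-sensor HEK293/hNpr1 cells, 1500/well, plated overnight at 37C. 2% GloSensor reagent, 2 h RT. Compound (23 nL pin transfer) 30 min RT, baseline luminescence pre-read. 0.1 nM hNppA, 20 min RT, post-read.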

[12] = molecular target: Atrial natriuretic peptide receptor 2 (Homo sapiens) (UniProt P20594); assay: Natriuretic polypeptide receptor (hNpr2) antagonism - Pilot subtype selectivity assay (AID 1347050; calls by dose curve)
Procedure, shortened: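 Luminescence from a genetically encoded cGMP luciferase biosensor in hNpr2-expressing HEK293 cells is read before and 20 min after adding 1 nM hNppC. Test compounds, in interplate 1:5 titrations, are added 30-50 min ahead of the agonist.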

[13] = molecular target: Tyrosine-protein phosphatase non-receptor type substrate 1 (Homo sapiens) + Leukocyte surface antigen CD47 (Homo sapiens) (UniProt P78324+Q08722); assay: CD47-SIRPalpha protein protein interaction - LANCE assay qHTS validation (AID 1347057; active = well fitted curve in the direction sought with a large enough effect in the signal ratio, with a control signal flat, not every such curve was filed as active; the % refers to the signal ratio; note: series mostly up to about 38 µM)
Procedure, shortened: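 Inhibition of soluble CD47/SIRPalpha ectodomain association by titrated compounds, measured as 665/615 nm time-resolved FRET ratio after sequential 30 min room-temperature incubations.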

[14] = Identifying Small Molecule Inhibitors of Pancreatic Cancer Stem Cells (A2780, Spheroid) (AID 1259357); details: Potency: A2780 spheroid viability; note: potency is the fitted concentration of half-maximal effect;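 note: spheroids pre-formed over 14 days in stem cell medium on hydrogel; compound exposure lasted 48 h before the ATP luminescence read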
Procedure, shortened: (§2)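 Endpoint: ATP-based luminescence, 48 h drug exposure. Bortezomib at 9.2 uM final as full-kill control; DMSO vehicle as negative control; activity normalized between vehicle and cell-free wells.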

[15] = Identifying Small Molecule Inhibitors of Pancreatic Cancer Stem Cells (SN12C, Adherent) (AID 1259358);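 note: potency is the fitted concentration of half-maximal effect; cell survival measured after 48 h of compound exposure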
Procedure, shortened: (§3)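 Spheroids grown 14 days in stem cell media on hydrogel-coated nonadherent plates; 2D lines seeded directly. Compounds added after 4 h attachment, 48 h at 37C, 5% CO2; CellTiter-Glo luminescence normalized to DMSO (no inhibition) and no-cell wells (full inhibition).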

[16] = Identifying Small Molecule Inhibitors of Pancreatic Cancer Stem Cells (SN12C, Spheroid) (AID 1259360); details: Potency: SN12C spheroid viability; note: potency is the fitted concentration of half-maximal effect
Procedure, shortened: as §2

[17] = Identifying Small Molecule Inhibitors of Pancreatic Cancer Stem Cells (A278, Adherent) (AID 1259361); note: nearly all actives have a fitted effect of over 35% in size
Procedure, shortened: as §3

[18] = Identifying Small Molecule Inhibitors of Pancreatic Cancer Stem Cells (Panc1, Adherent) (AID 1259362); details: viability; note: potency is the fitted concentration of half-maximal effect
Procedure, shortened: as §2

Chain of Tyrosine-protein phosphatase non-receptor type substrate 1 (Homo sapiens) + Leukocyte surface antigen CD47 (Homo sapiens) (P78324 whole entry, looked up, the tested form may be a part): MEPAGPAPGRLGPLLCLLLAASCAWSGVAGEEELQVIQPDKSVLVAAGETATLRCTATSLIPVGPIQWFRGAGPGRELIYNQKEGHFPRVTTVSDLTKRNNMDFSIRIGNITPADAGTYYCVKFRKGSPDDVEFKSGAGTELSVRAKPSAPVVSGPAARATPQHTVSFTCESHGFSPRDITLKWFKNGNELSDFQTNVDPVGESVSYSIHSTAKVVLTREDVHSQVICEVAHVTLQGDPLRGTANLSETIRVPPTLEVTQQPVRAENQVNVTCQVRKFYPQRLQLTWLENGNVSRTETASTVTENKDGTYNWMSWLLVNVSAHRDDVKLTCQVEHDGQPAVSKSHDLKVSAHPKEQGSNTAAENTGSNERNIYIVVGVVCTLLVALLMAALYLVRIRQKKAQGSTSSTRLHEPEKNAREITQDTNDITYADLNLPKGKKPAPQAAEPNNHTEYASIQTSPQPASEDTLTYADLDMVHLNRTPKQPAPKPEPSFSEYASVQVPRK
Chain of Tyrosine-protein phosphatase non-receptor type substrate 1 (Homo sapiens) + Leukocyte surface antigen CD47 (Homo sapiens) (Q08722 whole entry, looked up, the tested form may be a part): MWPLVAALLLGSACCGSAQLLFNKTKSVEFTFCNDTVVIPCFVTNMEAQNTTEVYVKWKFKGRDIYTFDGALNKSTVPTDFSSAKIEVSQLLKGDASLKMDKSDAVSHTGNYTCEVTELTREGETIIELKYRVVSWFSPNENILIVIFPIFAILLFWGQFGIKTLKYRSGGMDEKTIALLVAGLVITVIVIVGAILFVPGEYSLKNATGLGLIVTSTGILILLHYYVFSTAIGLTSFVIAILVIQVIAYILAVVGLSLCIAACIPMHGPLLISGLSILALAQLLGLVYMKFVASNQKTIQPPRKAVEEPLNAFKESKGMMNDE
Chain of Atrial natriuretic peptide receptor 2 (Homo sapiens) (P20594 whole entry, looked up): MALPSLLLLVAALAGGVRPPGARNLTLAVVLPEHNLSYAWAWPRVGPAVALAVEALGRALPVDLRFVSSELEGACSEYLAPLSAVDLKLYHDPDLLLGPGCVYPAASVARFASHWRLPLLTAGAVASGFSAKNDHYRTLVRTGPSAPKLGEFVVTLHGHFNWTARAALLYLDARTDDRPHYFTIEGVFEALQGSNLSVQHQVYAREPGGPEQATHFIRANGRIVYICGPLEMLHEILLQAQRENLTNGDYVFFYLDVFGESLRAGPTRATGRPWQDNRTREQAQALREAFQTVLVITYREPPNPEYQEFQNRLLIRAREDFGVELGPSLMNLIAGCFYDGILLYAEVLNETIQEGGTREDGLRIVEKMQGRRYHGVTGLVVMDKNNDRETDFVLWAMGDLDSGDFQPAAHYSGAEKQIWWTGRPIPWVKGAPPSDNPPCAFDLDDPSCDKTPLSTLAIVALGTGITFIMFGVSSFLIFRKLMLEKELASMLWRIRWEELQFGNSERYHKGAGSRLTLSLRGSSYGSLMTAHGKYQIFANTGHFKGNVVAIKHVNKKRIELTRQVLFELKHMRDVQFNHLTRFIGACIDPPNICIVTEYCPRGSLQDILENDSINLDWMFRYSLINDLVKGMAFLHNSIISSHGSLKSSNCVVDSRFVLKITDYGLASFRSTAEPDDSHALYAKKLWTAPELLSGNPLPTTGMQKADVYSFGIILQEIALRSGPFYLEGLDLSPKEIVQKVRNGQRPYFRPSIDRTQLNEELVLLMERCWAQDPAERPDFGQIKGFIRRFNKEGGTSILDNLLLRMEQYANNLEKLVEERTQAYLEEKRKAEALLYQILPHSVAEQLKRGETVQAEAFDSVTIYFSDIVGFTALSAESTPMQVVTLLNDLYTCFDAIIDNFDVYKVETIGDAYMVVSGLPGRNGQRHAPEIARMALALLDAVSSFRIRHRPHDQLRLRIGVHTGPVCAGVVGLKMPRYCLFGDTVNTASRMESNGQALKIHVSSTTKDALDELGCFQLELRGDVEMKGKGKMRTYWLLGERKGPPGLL
Chain of Atrial natriuretic peptide receptor 1 (Homo sapiens) (P16066 whole entry, looked up): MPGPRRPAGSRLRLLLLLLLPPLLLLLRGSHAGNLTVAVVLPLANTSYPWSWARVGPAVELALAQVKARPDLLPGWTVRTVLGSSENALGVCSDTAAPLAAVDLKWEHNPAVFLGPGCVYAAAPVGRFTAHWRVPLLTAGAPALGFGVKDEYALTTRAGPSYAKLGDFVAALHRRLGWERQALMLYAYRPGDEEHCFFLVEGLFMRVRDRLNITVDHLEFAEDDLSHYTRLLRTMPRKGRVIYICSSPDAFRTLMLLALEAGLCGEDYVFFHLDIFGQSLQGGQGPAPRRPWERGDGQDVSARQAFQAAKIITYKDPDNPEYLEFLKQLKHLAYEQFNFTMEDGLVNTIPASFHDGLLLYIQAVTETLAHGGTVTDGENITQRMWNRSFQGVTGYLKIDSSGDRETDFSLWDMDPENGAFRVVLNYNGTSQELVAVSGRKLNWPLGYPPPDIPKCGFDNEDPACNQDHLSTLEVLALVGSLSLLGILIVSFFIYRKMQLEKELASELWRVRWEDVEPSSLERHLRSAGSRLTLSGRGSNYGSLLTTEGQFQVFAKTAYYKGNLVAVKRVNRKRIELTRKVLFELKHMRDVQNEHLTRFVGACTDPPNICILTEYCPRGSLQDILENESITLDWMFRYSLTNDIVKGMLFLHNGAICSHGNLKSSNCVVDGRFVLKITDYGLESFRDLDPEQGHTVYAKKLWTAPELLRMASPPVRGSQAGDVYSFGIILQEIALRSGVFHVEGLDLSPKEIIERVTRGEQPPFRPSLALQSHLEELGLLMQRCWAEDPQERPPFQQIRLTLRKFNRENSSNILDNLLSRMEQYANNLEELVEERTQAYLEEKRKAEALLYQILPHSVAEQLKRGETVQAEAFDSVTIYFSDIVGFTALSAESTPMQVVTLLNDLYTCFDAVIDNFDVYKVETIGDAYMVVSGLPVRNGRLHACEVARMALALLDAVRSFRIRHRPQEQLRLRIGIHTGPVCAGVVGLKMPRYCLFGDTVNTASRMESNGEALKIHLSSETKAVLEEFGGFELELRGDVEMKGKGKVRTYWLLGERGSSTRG

CN1CCCC(n2nc(Cc3ccc(Cl)cc3)c3ccccc3c2=O)CC1 (stereo not drawn)
inactive: Potency [1] | Potency [6] | Potency [7] | Potency [8]
active: Potency [2] 1.05 µM | Potency [3] 2.64 µM | Potency [4] 8.33 µM | Potency [5] 3.72 µM

CC[C@H](NC(C)C)[C@H](O)c1ccc(O)c2[nH]c(=O)ccc12
inactive: Potency [1] | Potency [2] | Potency [3] | Potency [4] | Potency [5] | Potency [6] | Potency [7] | Potency [9] | Potency [8]

CO[C@@H]1[C@@H](OC(N)=O)[C@@H](O)[C@H](Oc2ccc3c(O)c(NC(=O)c4ccc(O)c(CC=C(C)C)c4)c(=O)oc3c2C)OC1(C)C
inactive: Potency [6] | Potency [7] | Potency [9] | Potency [8]
active: Potency [2] 5.9 µM | Potency [3] 4.69 µM | Potency [4] 2.09 µM | Potency [5] 5.9 µM

Cc1cc(NS(=O)(=O)c2ccc(N)cc2)no1
inactive: Potency [2] | Potency [3] | Potency [4] | Potency [5] | Potency [6] | Potency [7] | Potency [9] | Potency [8]

O=C(O)c1cccnc1
inactive: Potency [2] | Potency [3] | Potency [4] | Potency [5] | Potency [6] | Potency [7] | Potency [9] | Potency [8]

NC(=O)c1ccc2[nH]ccc2c1
inactive: Potency [1] | Potency [2] | Potency [3] | Potency [4] | Potency [5] | Potency [10] | Potency [11] | Potency [12] | Potency [8] | outcome [13]

CCOC(=O)[C@H](CCc1ccccc1)N[C@H]1CS[C@H](c2cccs2)CN(CC(=O)O)C1=O
active: Potency [2] 4.18 µM | Potency [3] 5.9 µM | Potency [4] 5.9 µM | Potency [5] 4.18 µM
inactive: Potency [1] | Potency [6] | Potency [7] | Potency [9] | Potency [8]

CNC(=O)c1cc(Oc2ccc(NC(=O)Nc3ccc(Cl)c(C(F)(F)F)c3)cc2)ccn1
active: Potency [2] 1.18 µM | Potency [3] 2.35 µM | Potency [4] 18.7 µM | Potency [14] 20.9 µM | Potency [15] 20.9 µM | Potency [16] 18.7 µM | IC50 (viability decrease) [17] 18.7 µM
inactive: Potency [1] | Potency [8]

Cc1cccc(N(C)C(=S)Oc2ccc3ccccc3c2)c1
inactive: Potency [1] | Potency [2] | Potency [3] | Potency [4] | Potency [5] | Potency [6] | Potency [7] | Potency [9] | Potency [8]

CCN(C)C(=O)Oc1cccc([C@H](C)N(C)C)c1
inactive: Potency [2] | Potency [3] | Potency [4] | Potency [5] | Potency [6] | Potency [7] | Potency [8]

CN(C)CCc1c[nH]c2ccc(CS(=O)(=O)N3CCCC3)cc12
inactive: Potency [1] | Potency [2] | Potency [3] | Potency [4] | Potency [5] | Potency [6] | Potency [7] | Potency [9] | Potency [8]

N[C@@H](Cc1ccc(O)c(O)c1)C(=O)O
inactive: Potency [1] | Potency [2] | Potency [3] | Potency [4] | Potency [5] | Potency [7] | Potency [9] | Potency [10] | Potency [12] | Potency [8] | outcome [13]

O=C(N[C@H](CO)[C@H](O)c1ccc([N+](=O)[O-])cc1)C(Cl)Cl
inactive: Potency [2] | Potency [3] | Potency [4] | Potency [5] | Potency [6] | Potency [7] | Potency [9] | Potency [8]

CCN[C@H]1C[C@H](C)S(=O)(=O)c2sc(S(N)(=O)=O)cc21
inactive: Potency [1] | Potency [2] | Potency [3] | Potency [4] | Potency [5] | Potency [6] | Potency [7] | Potency [9] | Potency [8]

COc1cc2c(Nc3ccc(Br)cc3F)ncnc2cc1OCC1CCN(C)CC1
active: Potency [2] 16.6 µM | Potency [3] 5.9 µM | Potency [4] 5.26 µM | Potency [6] 5.01 µM | IC50 (viability decrease) [17] 18.7 µM
inactive: Potency [1] | Potency [14] | Potency [8]

CC(=O)CC(c1ccccc1)c1c(O)c2ccccc2oc1=O (stereo not drawn)
inactive: Potency [1] | Potency [2] | Potency [4] | Potency [5] | Potency [6] | Potency [7] | Potency [9] | Potency [8]

CNNCc1ccc(C(=O)NC(C)C)cc1
inactive: Potency [1] | Potency [2] | Potency [3] | Potency [4] | Potency [5] | Potency [6] | Potency [7] | Potency [9] | Potency [8]

S=P(N1CC1)(N1CC1)N1CC1
active: Potency [2] 16.6 µM | Potency [3] 16.6 µM | Potency [4] 6.62 µM | Potency [5] 2.64 µM
inactive: Potency [1] | Potency [6] | Potency [7] | Potency [9] | Potency [8]

NC1(c2ccc(-c3nc4ccn5c(=O)[nH]nc5c4cc3-c3ccccc3)cc2)CCC1
active: Potency [2] 23.5 µM | Potency [3] 20.9 µM | Potency [4] 4.69 µM | Potency [5] 13.2 µM | Potency [15] 26.4 µM | Potency [16] 23.5 µM | Potency [18] 20.9 µM | Potency [8] 9.35 µM
inactive: Potency [1]

C[C@@H]1CN(c2c(F)c(N)c3c(=O)c(C(=O)O)cn(C4CC4)c3c2F)C[C@H](C)N1
inactive: Potency [2] | Potency [3] | Potency [4] | Potency [5] | Potency [6] | Potency [7] | Potency [8]

O=C(O)c1ccc(-n2nc(-c3ccccc3O)nc2-c2ccccc2O)cc1
inactive: Potency [1] | Potency [8]
active: Potency [2] 20.9 µM | Potency [3] 14.8 µM | Potency [4] 20.9 µM

CCN1CCCC1CNC(=O)c1cc(S(N)(=O)=O)ccc1OC (stereo not drawn)
inactive: Potency [1] | Potency [2] | Potency [4] | Potency [9] | Potency [10] | Potency [11] | Potency [12] | Potency [8] | outcome [13]
active: Potency [3] 16.6 µM

C[C@@H](CN1CC(=O)NC(=O)C1)N1CC(=O)NC(=O)C1
active: Potency [4] 18.7 µM
inactive: Potency [1] | Potency [2] | Potency [3] | Potency [5] | Potency [6] | Potency [7] | Potency [8]
inactive and 18.7 µM (active): Potency [9]

O=S(=O)(O)CCS
inactive: Potency [1] | Potency [2] | Potency [3] | Potency [4] | Potency [5] | Potency [6] | Potency [7] | Potency [9] | Potency [8]

Clc1ccccc1CN1CCc2sccc2C1
inactive: Potency [1] | Potency [2] | Potency [3] | Potency [4] | Potency [5] | Potency [9] | Potency [8]

CCCOc1ccc(C(=O)OCCN(CC)CC)cc1N
inactive: Potency [1] | Potency [2] | Potency [3] | Potency [4] | Potency [5] | Potency [8]

COc1cc(NCc2ccc3nc(N)nc(N)c3c2C)cc(OC)c1OC
active: Potency [2] 3.32 µM | Potency [3] 0.833 µM | Potency [4] 1.32 µM | Potency [5] 0.833 µM
inactive: Potency [1] | Potency [7]
inactive and 5.8 µM (active): Potency [9]

COc1ccc(-c2ccc3cc(C(=O)O)ccc3c2)cc1C12CC3CC(CC(C3)C1)C2
13 µM (active) and inactive: Potency [9]
inactive: Potency [1] | Potency [4] | Potency [6] | Potency [7] | Potency [8]
active: Potency [2] 2.09 µM | Potency [3] 2.96 µM
